From PubChem BioAssay (NCATS)
Several values for one entry are separate records, joined by “and”; a condition that tells them apart may be missing. Identical values can stand only once. Results filed as inconclusive are left out. Activity calls are given as the source filed them. Unless noted, the call rests on the fitted dose curve; in most records, active means well fitted curve in the direction sought with a large enough effect; inconclusive means small, poorly fitted or top-dose-only effect, or another doubt; inactive means no such curve, though single readings can be large; an effect the other way counts as inactive or inconclusive.

How the values were obtained:
[1] = AP1 Signaling Pathway (AID 357; active means well fitted curve in either direction with a large enough effect, not every such curve was filed as active;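 further: ME-180 reporter cells stimulated with EGF at its EC50 level; on the % scale 0 is the no-effect control and ±100 the full control effect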); conditions: ME-180 AP-1-bla reporter, EGF-induced, beta-lactamase ratio, 5 h
Outline: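 Read-out was the 460nm/530nm emission ratio (excitation 405nm) after CCF4 loading for 2.5 hours at room temperature. Cells carried an AP-1-driven beta-lactamase reporter, were stimulated with EC50 EGF plus compound for 5 hours, and AC50 values came from titrations.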

[2] = NFAT Signaling Pathway (AID 444; active means well fitted curve in either direction with a large enough effect, not every such curve was filed as active;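 further: carbachol stimulus at about its EC50 of 1 µM final; on the % scale 0 is the no-effect control and ±100 the full control effect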); conditions: Jurkat NFAT-bla M1, carbachol, beta-lactamase ratio, 5 h
Outline: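 Read-out: CCF4 FRET ratio (460 nm/530 nm) after 1 h RT dye loading, used for %activity and AC50 from titration series. Cells: Jurkat NFAT-β-lactamase/M1 line, treated with compound plus 1 uM carbachol for 5 h, 37 °C.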

[3] = Stat Signaling Pathway (AID 446; active means well fitted curve in either direction with a large enough effect, not every such curve was filed as active;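 further: ME-180 cervical cancer cells given 40 pM IL-6 alongside compound; SIE-controlled beta-lactamase reporter measured as 460/530 nm FRET emission ratio; on the % scale 0 is the no-effect control and ±100 the full control effect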); conditions: ME-180 SIE beta-lactamase reporter, IL-6 stimulated, 5 h
Outline: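 Reporter line: ME-180 cervical carcinoma, SIE-beta-lactamase. Treatment: compound with 40 pM IL-6, 5 hrs, 37 C, in low-serum OPTI-MEM with 10 mM HEPES pH 7.3. Detection: 460/530 nm fluorescence.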

[4] = target: Glucocorticoid receptor (Homo sapiens) (UniProt P04150); experiment: GR-GFP Redistribution (AID 450;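 active means compounds whose dose series gives a full or clear partial fitted curve of increased nuclear translocation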; further: potency means the concentration at half of the fitted maximal effect); conditions: U2OS GR-GFP nuclear translocation, laser cytometry, 2 h
Glucocorticoid receptor (Homo sapiens), sequence (P04150 whole entry, looked up, the tested form may be a part): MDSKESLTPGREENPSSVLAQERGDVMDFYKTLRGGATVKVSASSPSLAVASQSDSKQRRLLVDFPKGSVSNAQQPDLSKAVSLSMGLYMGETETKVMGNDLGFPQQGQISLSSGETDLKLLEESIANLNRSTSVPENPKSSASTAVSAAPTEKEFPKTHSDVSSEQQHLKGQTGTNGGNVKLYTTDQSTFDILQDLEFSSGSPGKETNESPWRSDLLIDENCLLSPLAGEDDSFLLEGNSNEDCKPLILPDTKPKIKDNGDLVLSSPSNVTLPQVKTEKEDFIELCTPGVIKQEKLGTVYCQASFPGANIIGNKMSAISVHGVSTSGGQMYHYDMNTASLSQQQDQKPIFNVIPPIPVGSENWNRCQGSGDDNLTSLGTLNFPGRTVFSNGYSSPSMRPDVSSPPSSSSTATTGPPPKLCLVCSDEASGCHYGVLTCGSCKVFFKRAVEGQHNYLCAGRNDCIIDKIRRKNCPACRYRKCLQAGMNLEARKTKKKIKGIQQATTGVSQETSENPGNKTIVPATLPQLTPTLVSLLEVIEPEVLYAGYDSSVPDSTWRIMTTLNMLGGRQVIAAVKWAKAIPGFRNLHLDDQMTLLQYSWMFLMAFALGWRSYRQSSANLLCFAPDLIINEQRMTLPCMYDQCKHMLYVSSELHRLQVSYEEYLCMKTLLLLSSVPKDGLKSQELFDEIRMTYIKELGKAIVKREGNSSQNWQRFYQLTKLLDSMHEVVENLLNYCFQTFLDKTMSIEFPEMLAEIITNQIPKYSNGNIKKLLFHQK

[5] = target: Glucocorticoid receptor (Homo sapiens) (UniProt P04150); experiment: GR-EFC Redistribution (AID 451; calls by dose curve; further: potency means the concentration at half of the fitted maximal effect); conditions: CHO-K1 GR-EFC translocation, beta-gal luminescence, 2 h
Outline: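 Translocation of GR-ED fusion to nuclear EA restores b-gal, read by luminescence after 1 h room-temperature detection. Engineered CHO-K1 biosensor cells, 1,000/well, exposed 2 h at 37 C to titrations up to 46 uM final.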

[6] = target: Mitogen-activated protein kinase 10 (Mus musculus) (UniProt Q61831); experiment: JNK3 AlphaScreen Assay (AID 530; active means well fitted curve in either direction with a large enough effect, not every such curve was filed as active;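 further: kinase came from lysate of stimulated human HepG2 cells; signal reports phosphorylation of biotinylated GST-cJun 1-79 at Ser73 with 10 µM ATP; on the % scale 0 is the no-effect control and ±100 the full control effect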)
Outline: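 Room-temperature AlphaScreen kinase assay; pre-activated HepG2 lysate as JNK3 source, biotin-GST-cJun(1-79) substrate, 10 uM ATP, compound 15 min preincubation.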

[7] = target: 3',5'-cyclic-AMP phosphodiesterase 4B (Homo sapiens) (UniProt Q07343); experiment: qHTS Assay for Inhibitors of PDE-IV (AID 607; active means well fitted activation curve with a large enough effect in the main read-out, with a control signal flat, not every such curve was filed as active; further: % of control where 0% means no effect)
3',5'-cyclic-AMP phosphodiesterase 4B (Homo sapiens), sequence (Q07343 whole entry, looked up): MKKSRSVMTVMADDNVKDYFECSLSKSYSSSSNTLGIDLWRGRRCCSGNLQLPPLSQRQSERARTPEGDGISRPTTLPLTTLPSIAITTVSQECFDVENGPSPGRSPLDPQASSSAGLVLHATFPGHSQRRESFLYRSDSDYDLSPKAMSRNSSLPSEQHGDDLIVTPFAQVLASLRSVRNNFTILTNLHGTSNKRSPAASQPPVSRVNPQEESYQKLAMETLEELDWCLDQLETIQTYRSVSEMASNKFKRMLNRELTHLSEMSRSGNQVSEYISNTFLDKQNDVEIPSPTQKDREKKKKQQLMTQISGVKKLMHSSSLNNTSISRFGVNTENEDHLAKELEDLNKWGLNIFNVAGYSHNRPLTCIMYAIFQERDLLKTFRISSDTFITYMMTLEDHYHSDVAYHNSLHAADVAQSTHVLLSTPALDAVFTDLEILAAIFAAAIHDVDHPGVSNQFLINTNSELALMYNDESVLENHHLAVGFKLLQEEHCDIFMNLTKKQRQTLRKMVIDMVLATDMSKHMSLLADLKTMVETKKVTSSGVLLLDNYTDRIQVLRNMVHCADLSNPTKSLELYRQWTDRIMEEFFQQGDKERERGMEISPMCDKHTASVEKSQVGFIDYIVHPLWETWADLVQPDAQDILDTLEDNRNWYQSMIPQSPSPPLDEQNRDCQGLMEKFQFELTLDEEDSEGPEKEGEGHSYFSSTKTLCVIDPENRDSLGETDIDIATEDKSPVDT
Outline: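 Cell-based read-out of cAMP via a modified cyclic nucleotide-gated channel and membrane potential dye (535/590 nm) in HEK293 cells expressing PDE4 endogenously. Compounds tested up to 22.9 uM final; 100 uM RO 20-1724 reference.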

[8] = target: Guanine nucleotide-binding protein G(i) subunit alpha-1 (Homo sapiens) (UniProt P63096); experiment: qHTS Assay for Inhibitors of RGS12 GoLoco Motif Activity (Green Fluorophore) (AID 879);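 further: 0% = labeled peptide with Gαi1 and full inhibition = labeled peptide alone without protein; negative values mean loss of peptide binding seen as reduced polarization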
Guanine nucleotide-binding protein G(i) subunit alpha-1 (Homo sapiens), sequence (P63096 whole entry, looked up): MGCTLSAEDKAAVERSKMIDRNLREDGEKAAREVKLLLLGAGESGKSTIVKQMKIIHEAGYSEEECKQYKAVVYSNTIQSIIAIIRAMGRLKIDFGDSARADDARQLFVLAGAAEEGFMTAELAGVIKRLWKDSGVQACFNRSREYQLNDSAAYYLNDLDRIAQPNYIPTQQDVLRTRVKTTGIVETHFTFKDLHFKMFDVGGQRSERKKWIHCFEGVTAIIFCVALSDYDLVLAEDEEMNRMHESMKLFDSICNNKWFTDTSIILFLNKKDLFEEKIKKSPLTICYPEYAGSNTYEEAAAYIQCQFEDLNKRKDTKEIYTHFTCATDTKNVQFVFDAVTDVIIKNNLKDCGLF
Outline: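 Fluorescence polarization assay: 50 nM Gαi1 with 10 nM FITC-labeled RGS12 GoLoco peptide in 10 mM Tris pH 7.5, 150 mM NaCl, 0.1 mM GDP, 0.05% NP40, 10 min at room temperature with compound.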

[9] = Confirmation and Secondary Assay for Modulators of Hemoglobin Beta Chain Splicing at IVS2 654 locus (AID 910);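 further: HeLa cells stably carrying EGFP split by mutant beta-globin IVS2-654 intron; per-well total GFP intensity by laser scanning cytometry after 2-day treatment; % of control where 0% means no effect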
Outline: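 Readout: per-well total peak green fluorescence (488 nm ex, 500–520 nm em) from objects 5–250 µm, reflecting correct splicing of an EGFP-654 reporter. Compounds were applied for 2 days at 37 °C to overnight-plated HeLa EGFP-654 cells; controls were DMSO and 500 nM IVS2-654 PNA.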

[10] = qHTS Assay for Identification of Small Molecule Agonists for Thrombopoietin (TPO) Signaling Pathway (AID 917); further: on the % scale 0 is the no-effect control and ±100 the full control effect
Outline: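 Luminescence from a Glycoprotein IIb promoter–driven luciferase reporter served as read-out in murine Ba/F3 cells carrying the human TPO receptor. Cells, deprived of IL-3 overnight, received compounds with 26 pM TPO and were incubated 24 hrs at 37 C.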

[11] = Confirmation and Secondary Assay for Modulators of Hemoglobin Beta Chain Splicing at IVS2 705 locus (AID 930);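 further: HeLa cells stably expressing the EGFP-705 splicing reporter; GFP fluorescence per well restored by corrected splicing of the IVS2-705 intron in EGFP; % of control where 0% means no effect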
Outline: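 Fluorescence gain (488 nm laser, 500-520 nm PMT) reflects restored correct splicing of a mutant IVS2-705 intron inside EGFP in stably transfected HeLa cells after 2-day compound treatment.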

[12] = target: Pyruvate kinase (Leishmania mexicana) (UniProt Q27686); experiment: qHTS Validation Assay for Inhibitors of Leishmania Mexicana Pyruvate Kinase (AID 945);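 further: 0% = DMSO only neutral control wells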
Pyruvate kinase (Leishmania mexicana), sequence (Q27686 2-499 E452W): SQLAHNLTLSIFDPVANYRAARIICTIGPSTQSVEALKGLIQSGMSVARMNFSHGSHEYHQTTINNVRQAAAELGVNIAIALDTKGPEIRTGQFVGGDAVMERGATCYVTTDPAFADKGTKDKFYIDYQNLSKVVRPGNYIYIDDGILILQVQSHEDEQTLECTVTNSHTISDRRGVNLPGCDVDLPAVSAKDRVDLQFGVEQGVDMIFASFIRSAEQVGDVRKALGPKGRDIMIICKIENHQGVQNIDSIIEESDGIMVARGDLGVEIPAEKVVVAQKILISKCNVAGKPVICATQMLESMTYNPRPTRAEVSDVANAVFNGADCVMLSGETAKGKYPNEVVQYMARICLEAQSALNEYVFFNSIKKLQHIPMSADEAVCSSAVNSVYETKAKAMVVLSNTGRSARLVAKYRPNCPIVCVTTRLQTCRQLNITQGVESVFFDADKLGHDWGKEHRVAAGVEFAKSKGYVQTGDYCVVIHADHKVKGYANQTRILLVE
Outline: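 Compounds are tested as eight-point concentration series. Reactions contain 0.2 nM LmPYK E451W, 0.5 mM PEP, 0.1 mM ADP, 7 mM MgCl2 and 50 mM KCl at pH 7.2, run 1 h at room temperature, then read by PKLight luminescence.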

[13] = target: Pyruvate kinase PKM (Homo sapiens) (UniProt P14618); experiment: qHTS Assay for Activators of Human Muscle Pyruvate Kinase (AID 954; active means well fitted curve in the direction sought with a large enough effect, not every such curve was filed as active;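 further: 0% = uninhibited enzyme and -100% = no enzyme or full thiadiazolimine inhibition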)
Pyruvate kinase PKM (Homo sapiens), sequence (P14618 whole entry, looked up): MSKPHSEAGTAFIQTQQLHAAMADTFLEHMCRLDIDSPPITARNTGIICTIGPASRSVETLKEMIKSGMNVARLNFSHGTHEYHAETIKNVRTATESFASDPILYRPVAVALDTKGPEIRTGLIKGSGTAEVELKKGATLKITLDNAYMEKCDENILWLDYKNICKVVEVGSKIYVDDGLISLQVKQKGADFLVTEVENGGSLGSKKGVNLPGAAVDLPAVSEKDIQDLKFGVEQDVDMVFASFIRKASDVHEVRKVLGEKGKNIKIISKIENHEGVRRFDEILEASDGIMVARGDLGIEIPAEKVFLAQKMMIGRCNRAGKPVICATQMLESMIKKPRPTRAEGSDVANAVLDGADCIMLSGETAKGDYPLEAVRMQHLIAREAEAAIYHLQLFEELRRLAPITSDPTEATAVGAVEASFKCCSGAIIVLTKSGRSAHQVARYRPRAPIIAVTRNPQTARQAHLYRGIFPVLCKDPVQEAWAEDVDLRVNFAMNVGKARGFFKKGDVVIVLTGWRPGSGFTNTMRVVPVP
Outline: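 Human PKM2 activity is measured as ATP generation, detected by luciferase-coupled luminescence. The enzyme (0.1 nM) acts on 0.5 mM PEP and 0.1 mM ADP for 1 h at ambient temperature; data are normalized to uninhibited and full-inhibition wells.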

[14] = target: Alpha-galactosidase A (Homo sapiens) (UniProt P06280); experiment: Counterscreen for Glucocerebrosidase Inhibitors: qHTS Assay for Human alpha-Galactosidase at pH 4.5 (AID 992); further: 0% is about no effect
Alpha-galactosidase A (Homo sapiens), sequence (P06280 whole entry, looked up): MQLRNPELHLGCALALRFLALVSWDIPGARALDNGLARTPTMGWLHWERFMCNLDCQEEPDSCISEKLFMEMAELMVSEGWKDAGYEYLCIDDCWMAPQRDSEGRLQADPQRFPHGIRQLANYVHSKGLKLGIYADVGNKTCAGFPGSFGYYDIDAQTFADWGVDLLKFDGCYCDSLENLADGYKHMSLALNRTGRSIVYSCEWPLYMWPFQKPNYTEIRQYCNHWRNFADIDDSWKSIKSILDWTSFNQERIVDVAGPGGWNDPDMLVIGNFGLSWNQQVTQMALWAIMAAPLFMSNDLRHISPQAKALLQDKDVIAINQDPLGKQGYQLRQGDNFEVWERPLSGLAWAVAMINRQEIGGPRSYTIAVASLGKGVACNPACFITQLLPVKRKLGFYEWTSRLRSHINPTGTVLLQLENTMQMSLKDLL
Outline: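 Quantitative HTS: compounds tested from 0.7 nM up to 77 uM against 2 nM enzyme with 80 uM 4-MU alpha-D-galactopyranoside. The 20 min room-temperature reaction is stopped with 1M NaOH/1M glycine, pH 10.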

[15] = target: alpha-glucosidase (Oryza sativa, rice) (UniProt Q653V4); experiment: Counterscreen for Glucocerebrosidase Inhibitors: qHTS Assay for Rice alpha-Glucosidase at pH 5.0 (AID 997);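 further: 0% = full activity with enzyme and -100% = basal without enzyme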
Outline: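 Rice alpha-glucosidase (4 nM final) with 400 uM 4-methylumbelliferyl-alpha-D-glucopyranoside in citrate buffer pH 5.0, 20 min at room temperature, stopped at pH 10; fluorescence 365/440 nm, compounds 0.7 nM–77 uM, AC50 from Hill fits.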

[16] = qHTS Assay for Lipid Storage Modulators (AID 1519; calls by dose curve); conditions: Drosophila S3 cells, BODIPY lipid droplet/cell ratio, laser cytometry, cells loaded with oleic acid
Outline: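 Cells seeded at 5,000 per well were treated with compounds over a concentration series and loaded with oleic acid (400 uM, as added). Lipid droplet fluorescence (488 nm excitation, 500-530 nm channel) was read by laser-scanning cytometry and normalized to 20 uM Triacsin C.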

[17] = target: Ubiquitin carboxyl-terminal hydrolase 1 (Homo sapiens) (UniProt O94782); experiment: Inhibitors of USP1/UAF1: Pilot qHTS (AID 504865);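 further: rhodamine fluorescence freed from ubiquitin-rhodamine substrate followed over time; top concentration of the series differs between compounds; on the % scale 0 is the no-effect control and ±100 the full control effect; nearly all actives have a fitted effect of over 35% in size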
Ubiquitin carboxyl-terminal hydrolase 1 (Homo sapiens), sequence (O94782 whole entry, looked up): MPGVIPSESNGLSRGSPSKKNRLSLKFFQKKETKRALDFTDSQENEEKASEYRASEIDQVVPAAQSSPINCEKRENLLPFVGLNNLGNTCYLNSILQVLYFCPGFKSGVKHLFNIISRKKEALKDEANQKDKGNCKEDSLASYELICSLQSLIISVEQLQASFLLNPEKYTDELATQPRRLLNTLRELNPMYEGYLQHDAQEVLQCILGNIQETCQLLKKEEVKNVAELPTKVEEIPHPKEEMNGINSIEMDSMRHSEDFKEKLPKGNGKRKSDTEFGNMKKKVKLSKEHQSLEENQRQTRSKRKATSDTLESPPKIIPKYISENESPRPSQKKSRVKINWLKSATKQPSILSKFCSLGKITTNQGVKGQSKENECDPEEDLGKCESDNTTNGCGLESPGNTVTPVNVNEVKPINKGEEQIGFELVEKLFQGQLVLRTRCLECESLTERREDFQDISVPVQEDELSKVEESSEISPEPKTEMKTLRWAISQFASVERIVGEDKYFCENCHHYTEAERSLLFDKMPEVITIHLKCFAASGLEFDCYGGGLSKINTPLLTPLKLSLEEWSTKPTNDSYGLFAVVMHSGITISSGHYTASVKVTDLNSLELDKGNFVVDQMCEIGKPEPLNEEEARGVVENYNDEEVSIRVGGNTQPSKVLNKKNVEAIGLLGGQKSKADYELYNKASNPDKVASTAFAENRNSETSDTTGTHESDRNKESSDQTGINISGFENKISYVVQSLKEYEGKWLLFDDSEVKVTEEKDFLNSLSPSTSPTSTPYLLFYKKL
Outline: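 In 50mM HEPES pH 7.8 containing 0.5mM EDTA, 1mM TCEP, 0.1 mg/ml BSA and 0.01% Tween-20, 1nM USP1/UAF1 is exposed to compound for 15 min, then Ub-Rho (150nM final) is added and fluorescence is read over time.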

[18] = target: DNA dC->dU-editing enzyme APOBEC-3G (Homo sapiens) (UniProt Q9HC16); experiment: qHTS for inhibitors of Vif-A3G interactions: Validation (AID 588379); further: 0% is about no effect
DNA dC->dU-editing enzyme APOBEC-3G (Homo sapiens), sequence (Q9HC16 whole entry, looked up): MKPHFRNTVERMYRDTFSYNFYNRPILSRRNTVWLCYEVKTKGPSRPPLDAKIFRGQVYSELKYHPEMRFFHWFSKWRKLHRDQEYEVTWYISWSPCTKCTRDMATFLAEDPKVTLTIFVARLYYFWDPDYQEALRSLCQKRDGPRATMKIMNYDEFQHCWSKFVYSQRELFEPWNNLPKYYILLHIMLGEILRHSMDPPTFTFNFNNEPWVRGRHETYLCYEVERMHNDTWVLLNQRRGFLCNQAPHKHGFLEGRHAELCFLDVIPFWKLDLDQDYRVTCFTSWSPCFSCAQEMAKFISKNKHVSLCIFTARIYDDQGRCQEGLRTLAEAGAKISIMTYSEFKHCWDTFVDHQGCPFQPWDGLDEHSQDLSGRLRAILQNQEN
Outline: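 HeLa cells stably expressing Vif and A3G-eYFP, 700 cells/well, incubated overnight at 37 deg C, then exposed to compound overnight at 37 deg C. Inhibition of Vif-mediated degradation read as increased yellow fluorescence (Ex 488/Em 500-530) by laser-scanning cytometry.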

[19] = tested on: Zika virus NS2B-NS3 protease; experiment: Primary screen GU AMC qHTS for Zika virus inhibitors (AID 1347154);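 further: 0% = no-inhibitor control and -100% = no-enzyme control; nearly all actives have a fitted effect of over 70% in size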
Outline: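 Fluorogenic AMC-substrate cleavage by noncovalent NS2B-NS3 protease complex (25 nM, pH 8.0 Tris buffer with Tween 20) followed for 15 minutes at room temperature (~20% conversion). Percent inhibition from ex340/em450 signal change, fitted by 4-parameter Hill equation.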

[20] = target: Cytochrome P450 3A4 (Homo sapiens) (UniProt P08684); experiment: qHTS Assay for Activators of Cytochrome P450 3A4 (AID 885); further: nearly all actives have a fitted effect of over 65% in size
Cytochrome P450 3A4 (Homo sapiens), sequence (P08684 whole entry, looked up): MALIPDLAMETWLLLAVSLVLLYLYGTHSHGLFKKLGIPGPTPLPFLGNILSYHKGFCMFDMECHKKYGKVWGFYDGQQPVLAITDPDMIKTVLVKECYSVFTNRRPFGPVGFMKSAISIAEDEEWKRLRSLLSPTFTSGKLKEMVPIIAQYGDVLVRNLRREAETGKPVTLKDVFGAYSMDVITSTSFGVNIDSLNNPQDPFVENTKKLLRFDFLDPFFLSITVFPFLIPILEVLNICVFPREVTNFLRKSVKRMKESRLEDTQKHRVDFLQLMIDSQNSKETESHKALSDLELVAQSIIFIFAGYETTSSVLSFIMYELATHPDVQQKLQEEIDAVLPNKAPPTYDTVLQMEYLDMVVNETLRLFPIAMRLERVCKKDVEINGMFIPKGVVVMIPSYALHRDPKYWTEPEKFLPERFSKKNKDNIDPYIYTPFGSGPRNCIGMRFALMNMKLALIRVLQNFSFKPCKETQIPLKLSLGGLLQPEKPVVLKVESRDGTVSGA
Outline: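 Signal was normalized against complete inhibition by 57 uM ketoconazole. The reaction used 20nM CYP3A4 with 25uM Luciferin-PPXE, 10-min compound preincubation and a 60-min NADPH-supported step at RT.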

[21] = Primary qHTS for small molecule stabilizers of the endoplasmic reticulum resident proteome: Secreted ER Calcium Modulated Protein (SERCaMP) assay (AID 1508630); further: on the % scale 0 is the no-effect control and ±100 the full control effect
Outline: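 GLuc-SERCaMP-expressing SH-SY5Y cells, pretreated 16 h with compound, are challenged with thapsigargin to empty ER calcium stores; after 4 h, coelenterazine is added directly to the medium and luminescence is imaged.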

[22] = target: Cytochrome P450 3A4 (Homo sapiens) (UniProt P08684); experiment: qHTS Assay for Inhibitors and Substrates of Cytochrome P450 3A4 (AID 884); further: potency means the concentration at half of the fitted maximal effect; nearly all actives have a fitted effect of over 50% in size
Outline: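 20 nM human CYP3A4 with 25 uM Luciferin-PPXE (at KM) in 200 mM KPO4, preincubated 10 min with compound; NADPH regeneration started a 60 min RT reaction. Luciferin detected by luminescence, normalized to 57 uM ketoconazole as full inhibition.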

CC(C)(C)NC[C@H](O)c1ccc(O)c(CO)c1
-16.6%: max response ([16]; measured here: cell count channel max response)
inactive: activity change, negative = inhibition ([1]; at 17.2 µM (top of the series)) -9.06% | activity change, negative = inhibition ([1]; at 38 µM (top of the series)) -4.2% and -6.86% | activity change, negative = inhibition ([2]; at 17.2 µM (top of the series)) -10.8% | activity change, negative = inhibition ([2]; at 38 µM (top of the series)) 0.545% and 8.74% | activity, negative = inhibition ([3]; at 17.2 µM (top of the series)) 16.1% | activity, negative = inhibition ([3]; at 38 µM (top of the series)) -5.91% and -0.604% | Potency [4] > 46 µM and > 20.6 µM | Potency [5] > 46 µM and > 20.6 µM | Potency [6] | Potency [7] | outcome [8] | outcome [9] | Potency [10] | outcome [11] | Potency [12] | outcome [13] | outcome [14] | outcome [15] | activity change, negative = inhibition ([16]; at 25.7 µM (top of the series)) -2.46% | activity change, negative = inhibition ([16]; at 57.5 µM (top of the series)) 3.61% | Potency [17] | Potency [18] | Potency [19]
-19.3% and -13%: max response ([16]; measured here: lipid channel max response)

OC(CN1CCNCC1)Cn1c2ccc(Br)cc2c2cc(Br)ccc21 (configuration not stated)
inactive: Potency [20] | Potency [19] | Potency [21]

CCOC(=O)C1CSC(Cc2ccc(OCc3ccc([N+](=O)[O-])cc3)cc2)N1 (configuration not stated)
inactive: Potency [20] | Potency [19] | Potency [21]
active: Potency [22] 15.8 µM
